PubChem BioAssay (NCI)
Values joined by “and” are separate entries in the source; they are usually repeats but may differ in a detail not shown here. Equal entries are not always repeated. The panel holds about 83,000 compounds, 20% with a hit somewhere; the sample as a whole holds those more often.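 In brief: 96-well plates, 48 h treatment, single concentration, percent growth endpoint.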 Active and inactive are the calls of the source. The calls were made as follows: active = growth percent below 10; inactive = the rest.

Tests used:
Assay in all cases: NCI-60 one-dose screen, 48 h (100 = growth as untreated, 0 = no growth, -100 = all killed)
[1] = test system: NCI-H23 lung
[2] = test system: NCI-H226 lung
[3] = test system: NCI-H322M lung
[4] = test system: NCI-H460 lung
[5] = test system: HOP-92 NSCLC; details: 10 µM unless noted
[6] = test system: A549/ATCC NSCLC
[7] = test system: 786-0 renal
[8] = test system: COLO 205 colon
[9] = test system: DU-145 prostate
[10] = test system: K-562 leukemia
[11] = test system: MALME-3M melanoma
[12] = test system: MDA-MB-231 breast
[13] = test system: RXF 393 renal
[14] = test system: SF-268 CNS
[15] = test system: SF-295 CNS
[16] = test system: SF-539 CNS
[17] = test system: UACC-257 melanoma
[18] = test system: M14 melanoma
[19] = test system: HOP-62 NSCLC
[20] = test system: NCI-H522 lung; details: 10 µM unless noted

Measured: growth

S=c1nc[nH]c2nc[nH]c12
inactive: [1]; 10 µM 31.9% | [1]; 50 µM 21.3% | [2]; 10 µM unless noted 46.3% | [3]; 10 µM unless noted 33% [50 µM] | [4]; 10 µM 45.3% | [4]; 50 µM 26.9% | [5] 51% [50 µM] | [6]; 10 µM 84.8% | [6]; 50 µM 48.2% | [7]; 10 µM 17.3% | [7]; 50 µM 25.9% | [8]; 10 µM 35.2% | [9]; 10 µM 44.3% | [9]; 50 µM 25.3% | [10]; 10 µM unless noted 11.9% [50 µM] | [11]; 10 µM 50.1% | [11]; 50 µM 17.4% | [12]; 10 µM 42.9% | [12]; 50 µM 40.2% | [13]; 10 µM 62.8% | [13]; 50 µM 59.7% | [14]; 10 µM 39.2% | [14]; 50 µM 24.7% | [15]; 10 µM 11.4% | [15]; 50 µM 18.1% | [16]; 10 µM 31.2% | [16]; 50 µM 14.4% | [17]; 10 µM 44.2% | [17]; 50 µM 29.7% | [18]; 10 µM 14.1% | [18]; 50 µM 15.6%
active: [8]; 50 µM 6.94%

COc1ccc(CCNC(=S)NN)cc1OC
inactive: [1]; 10 µM unless noted 99.5% | [2]; 10 µM unless noted 106% | [3]; 10 µM unless noted 108% | [19]; 10 µM unless noted 117% | [4]; 10 µM unless noted 101% | [5] 94.8% | [20] 102% | [6]; 10 µM unless noted 106% | [7]; 10 µM unless noted 109% | [8]; 10 µM unless noted 112% | [9]; 10 µM unless noted 106% | [10]; 10 µM unless noted 101% | [11]; 10 µM unless noted 124% | [12]; 10 µM unless noted 114% | [13]; 10 µM unless noted 200% | [14]; 10 µM unless noted 96% | [15]; 10 µM unless noted 103% | [16]; 10 µM unless noted 95% | [17]; 10 µM unless noted 108% | [18]; 10 µM unless noted 104%

O=C1c2ccccc2C(c2ccccc2)C1c1ccccc1 (centres undefined)
inactive: [1]; 10 µM unless noted 91% | [2]; 10 µM unless noted 101% | [3]; 10 µM unless noted 92.5% | [19]; 10 µM unless noted 98.6% | [4]; 10 µM unless noted 95.8% | [5] 80.2% | [20] 86.2% | [6]; 10 µM unless noted 91.3% | [7]; 10 µM unless noted 107% | [8]; 10 µM unless noted 101% | [9]; 10 µM unless noted 104% | [10]; 10 µM unless noted 77.2% | [11]; 10 µM unless noted 99.5% | [12]; 10 µM unless noted 89.1% | [13]; 10 µM unless noted 102% | [14]; 10 µM unless noted 97.9% | [15]; 10 µM unless noted 94.8% | [16]; 10 µM unless noted 101% | [17]; 10 µM unless noted 96.3% | [18]; 10 µM unless noted 97.7%

CC1(C)CC(=O)NC1=O
inactive: [1]; 10 µM unless noted 96.5% | [2]; 10 µM unless noted 99.6% | [3]; 10 µM unless noted 94.2% | [19]; 10 µM unless noted 101% | [4]; 10 µM unless noted 108% | [5] 114% | [20] 96.8% | [6]; 10 µM unless noted 99.3% | [7]; 10 µM unless noted 97.6% | [8]; 10 µM unless noted 113% | [9]; 10 µM unless noted 109% | [10]; 10 µM unless noted 94.8% | [11]; 10 µM unless noted 102% | [12]; 10 µM unless noted 106% | [13]; 10 µM unless noted 97.7% | [14]; 10 µM unless noted 100% | [15]; 10 µM unless noted 108% | [16]; 10 µM unless noted 93.5% | [17]; 10 µM unless noted 101%

CC(=O)Oc1ccc(C(c2ccc(OC(C)=O)cc2)c2ccccn2)cc1
inactive: [1]; 10 µM unless noted 59.7% and 57% | [2]; 10 µM unless noted 89.2% and 106% | [3]; 10 µM unless noted 30.6% and 64.6% | [19]; 10 µM unless noted 87.9% and 109% | [4]; 10 µM unless noted 105% and 101% | [5] 66.1% and 34.1% | [20] 91.4% and 72.6% | [6]; 10 µM unless noted 87% and 13.8% | [7]; 10 µM unless noted 101% | [8]; 10 µM unless noted 24% and 17.9% | [9]; 10 µM unless noted 96.8% and 106% | [10]; 10 µM unless noted 89.6% and 99.2% | [11]; 10 µM unless noted 100% and 107% | [12]; 10 µM unless noted 100% and 102% | [13]; 10 µM unless noted 71.9% and 16.1% | [14]; 10 µM unless noted 104% and 99.3% | [15]; 10 µM unless noted 92.1% | [16]; 10 µM unless noted 100% and 75.6% | [17]; 10 µM unless noted 96.1% and 88.3%

CCC(C)NC(=O)c1ccccc1C (centres undefined)
inactive: [1]; 10 µM unless noted 91.7% | [2]; 10 µM unless noted 93.6% | [3]; 10 µM unless noted 97.7% | [19]; 10 µM unless noted 92.1% | [4]; 10 µM unless noted 102% | [5] 84.5% | [20] 94.2% | [6]; 10 µM unless noted 100% | [7]; 10 µM unless noted 95.7% | [8]; 10 µM unless noted 103% | [9]; 10 µM unless noted 106% | [10]; 10 µM unless noted 129% | [11]; 10 µM unless noted 77.7% | [12]; 10 µM unless noted 104% | [13]; 10 µM unless noted 96% | [14]; 10 µM unless noted 101% | [15]; 10 µM unless noted 100% | [16]; 10 µM unless noted 96.6% | [17]; 10 µM unless noted 100% | [18]; 10 µM unless noted 95.3%

ON=C(C1CCCCC1)C1CCCCC1
inactive: [1]; 10 µM unless noted 97.8% | [2]; 10 µM unless noted 102% | [3]; 10 µM unless noted 93.2% | [19]; 10 µM unless noted 99.5% | [4]; 10 µM unless noted 108% | [5] 85.7% | [20] 107% | [6]; 10 µM unless noted 95.9% | [7]; 10 µM unless noted 99.9% | [8]; 10 µM unless noted 109% | [9]; 10 µM unless noted 107% | [10]; 10 µM unless noted 108% | [11]; 10 µM unless noted 91.9% | [12]; 10 µM unless noted 95.3% | [13]; 10 µM unless noted 109% | [14]; 10 µM unless noted 98.1% | [15]; 10 µM unless noted 105% | [16]; 10 µM unless noted 96.3% | [17]; 10 µM unless noted 99.5%

Nc1ccc2ccc(NS(=O)(=O)N3CCCCC3)cc2c1
inactive: [1]; 10 µM unless noted 43.8% | [2]; 10 µM unless noted 15.2% | [3]; 10 µM unless noted 50.9% | [19]; 10 µM unless noted 35.4% | [5] 68% | [20] 47.5% | [6]; 10 µM unless noted 39.3% | [7]; 10 µM unless noted 30.7% | [9]; 10 µM unless noted 12.7% | [11]; 10 µM unless noted 45.3% | [12]; 10 µM unless noted 11.8% | [13]; 10 µM unless noted 51.4% | [14]; 10 µM unless noted 32.3% | [15]; 10 µM unless noted 15.1% | [17]; 10 µM unless noted 87.7%
active: [4]; 10 µM unless noted 7.56% | [8]; 10 µM unless noted -40.9% | [10]; 10 µM unless noted 8.04% | [16]; 10 µM unless noted -21.7%

O=C(/C=C/C=C/c1ccc2c(c1)OCO2)N1CCCCC1
inactive: [1]; 10 µM unless noted 95.6% and 102% | [2]; 10 µM unless noted 104% and 95% | [3]; 10 µM unless noted 101% and 113% | [19]; 10 µM unless noted 100% | [4]; 10 µM unless noted 109% and 113% | [5] 97.3% and 89.6% | [20] 115% and 81.1% | [6]; 10 µM unless noted 104% and 98.5% | [7]; 10 µM unless noted 103% and 57.4% | [8]; 10 µM unless noted 114% and 106% | [9]; 10 µM unless noted 119% and 110% | [10]; 10 µM unless noted 90.5% and 70.7% | [11]; 10 µM unless noted 108% and 214% | [12]; 10 µM unless noted 98.6% and 98% | [13]; 10 µM unless noted 105% and 110% | [14]; 10 µM unless noted 114% and 99.2% | [15]; 10 µM unless noted 85.4% and 107% | [16]; 10 µM unless noted 109% and 101% | [17]; 10 µM unless noted 114% and 106% | [18]; 10 µM unless noted 109% and 99.5%

COc1cc(NCCCCCCCNC(C)C)c2nccc(C)c2c1
inactive: [1]; 10 µM unless noted 81.4% and 77.1% | [2]; 10 µM unless noted 90.9% and 75.7% | [3]; 10 µM unless noted 87% and 68.5% | [19]; 10 µM unless noted 73.6% and 72.1% | [4]; 10 µM unless noted 85.5% and 57.2% | [5] 39.3% and 75.6% | [20] 89.1% and 91.7% | [6]; 10 µM unless noted 95.1% and 90.6% | [7]; 10 µM unless noted 82.5% and 82.1% | [9]; 10 µM unless noted 102% and 91.4% | [11]; 10 µM unless noted 94.6% and 42.1% | [12]; 10 µM unless noted 68% and 62.9% | [13]; 10 µM unless noted 81.4% and 107% | [14]; 10 µM unless noted 93.2% and 82.1% | [15]; 10 µM unless noted 71.8% | [16]; 10 µM unless noted 91.5% and 73.1% | [17]; 10 µM unless noted 107% and 89.7% | [18]; 10 µM unless noted 82.8% and 68%
53.8% (inactive) and -5.98% (active): [8]; 10 µM unless noted
54.8% (inactive) and 7.58% (active): [10]; 10 µM unless noted

Cc1ccc(NC(=S)N/C=C(\c2ccccc2)S(=O)Cc2ccccc2)c(C)c1 (centres undefined)
inactive: [1]; 10 µM unless noted 99.7% | [2]; 10 µM unless noted 90.2% | [3]; 10 µM unless noted 94.8% | [19]; 10 µM unless noted 95.8% | [4]; 10 µM unless noted 101% | [5] 80.1% | [20] 90.5% | [6]; 10 µM unless noted 97.7% | [7]; 10 µM unless noted 98.2% | [8]; 10 µM unless noted 104% | [9]; 10 µM unless noted 109% | [10]; 10 µM unless noted 98.2% | [11]; 10 µM unless noted 106% | [12]; 10 µM unless noted 104% | [13]; 10 µM unless noted 106% | [14]; 10 µM unless noted 101% | [15]; 10 µM unless noted 98.9% | [16]; 10 µM unless noted 103% | [17]; 10 µM unless noted 98.9%

O=c1ccn2c(n1)OC1CC2OC1COC(c1ccccc1)(c1ccccc1)c1ccccc1 (centres undefined)
inactive: [1]; 10 µM 116% | [1]; 100 µM 99.6% | [2]; 10 µM 102% | [2]; 100 µM 90.5% | [3]; 10 µM 106% | [3]; 100 µM 49.9% | [19]; 10 µM 99.6% | [19]; 100 µM 96.3% | [4]; 10 µM 106% | [4]; 100 µM 94.5% | [5] 72.4% [100 µM] | [20] 60.7% [100 µM] | [6]; 10 µM 93.5% | [6]; 100 µM 83% | [7]; 10 µM 113% | [7]; 100 µM 86.1% | [8]; 10 µM 112% | [8]; 100 µM 115% | [9]; 10 µM 115% | [9]; 100 µM 99.1% | [10]; 10 µM 102% | [10]; 100 µM 50.4% | [11]; 10 µM 119% | [11]; 100 µM 95% | [12]; 10 µM 111% | [12]; 100 µM 82.1% | [13]; 10 µM 107% | [13]; 100 µM 75.8% | [14]; 10 µM 119% | [14]; 100 µM 76.3% | [15]; 10 µM 118% | [15]; 100 µM 67.1% | [16]; 10 µM 110% | [16]; 100 µM 48.8% | [17]; 10 µM unless noted 93.8% [100 µM] | [18]; 10 µM 112% | [18]; 100 µM 46.1%
